Molecules are shown by their SMILES. This is part of a sample that, as a whole, favours compounds with a hit. Of some 83,000 tested, about 20% had one in any assay.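 Assay: single dose, 48 h. Readout: percent growth (0 = no net growth; negative = cell death). Active: <10.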 A number with no mark means an inactive call. Activity calls are given as the source filed them.

This note sets out measurements from PubChem BioAssay (NCI).

Common to all, as to assay: NCI-60 one-dose screen, 48 h (100 = growth as untreated, 0 = no growth, -100 = all killed)
What all share (conditions): 10 µM unless noted

Assay [1] relates to NCI-H23 lung.
For assay [2], the system named is NCI-H226 lung.
Assay [3] has as its system NCI-H322M lung.
The test system of assay [4] is HOP-62 NSCLC.
The subject of assay [5] is NCI-H460 lung.
Assay [6] concerns HOP-92 NSCLC.
In assay [7] the test system is NCI-H522 lung.
In assay [8] the test system is A549/ATCC NSCLC.
For assay [9], the system named is 786-0 renal.
The subject of assay [10] is DU-145 prostate.
Assay [11] deals with K-562 leukemia.
In assay [12] the test system is MALME-3M melanoma.
Assay [13] concerns MDA-MB-231 breast.
Assay [14] has as its system RXF 393 renal.
The test system of assay [15] is SF-268 CNS.
Assay [16] relates to SF-295 CNS.
Assay [17] concerns SF-539 CNS.
The test system of assay [18] is UACC-257 melanoma.
Assay [19] concerns M14 melanoma.

As to `O=C1Nc2ccccc2/C1=N/N=C/c1c[nH]c2ccccc12`, the growth was 82% in assay [1]; 62.7% in assay [2]; 72.9% in assay [3]; 67.3% in assay [4]; 63% in assay [5]; 75.2% in assay [6]. Moreover, the growth was 69.2% in assay [7]; 78.4% in [8]; 91.9% in assay [9]; 58.3% in [10]; 80.2% in assay [11]; 71.8% in [12]. In addition, the growth is 60% in assay [13]; 57.5% in [14]; 65.1% in assay [15]; 95.6% in [16]; 78% in assay [17]; 92.4% in assay [18]. Also, in [19], the growth is 59.5%.
In the case of `CCNCCNc1cc(-c2ccc(C#N)cc2)c(C#N)c2nc3ccccc3n12`, the growth in assay [1] was 47.5%; in assay [2] it was 81.1%; in assay [3] it was 33.6%; in assay [4], 56.6%; in assay [5], -28.1% (active); in [6], 63.3%. The growth in assay [7] is 31.8%; in assay [8] it was 2.81% (active); in [9], 28%; in assay [10], 33.6%; in assay [11] it was 23.9%; in [12], 51.6%. Moreover, the growth in assay [13] was 6.63% (active); in assay [14], -10.6% (active); in assay [15], 35.1%; in [16], -64.6% (active); in assay [17] it was -77.3% (active); in assay [18] it was 57.5%. Also, the growth in [19] was -6.91% (active).
As for `Nc1ccn(C2OC(F)(CO)C(O)C2F)c(=O)n1` (configuration not stated), the growth in [1] was 10.3%; in [2], 89.4%; in assay [3], 71.1%; in assay [4] it was 17.3%; in assay [5] it was 12.7%; in assay [6], 53.3%. Besides, the growth in assay [7] is 32.8%; in assay [8], 21.8%; in assay [9] it was 10.9%; in assay [10], 24.6%; in assay [11], 69%; in assay [12], 57.4%. The growth in assay [13] was 93.4%; in assay [14] it was 82.4%; in assay [15], 47.1%; in assay [16], 55.2%; in [17] it was 46.9%; in assay [18], 62.6%. Moreover, the growth in assay [19] was 1.59% (active).
In the case of `Cn1cc(Nc2nccc(-c3ccc(N4CCCC4)c(C#N)c3)n2)cn1`, the growth in [1] is 63.3%; in [2], 78.9%; in [3], 52%; in assay [4], 25.5%; in assay [5], 8.94% (active); in [6], 67%. The growth in assay [7] was 22%; in assay [8], 22.6%; in [9], 42.7%; in [10], 55.7%; in assay [11], 9.73% (active); in [12], 54.4%. Further, the growth is 63.9% in [13]; 43.9% in [14]; 45.9% in [15]; 71.3% in assay [16]; 43.8% in [17]; 69.6% in [18]. The growth in [19] is 17.2%.
With `CCNCCNc1cc(-c2cccc(C(F)(F)F)c2)c(C#N)c2nc3ccccc3n12`, the growth in assay [1] was -57.6% (active); in assay [2], -67.2% (active); in assay [3], -63.1% (active); in assay [4] it was -75.1% (active); in assay [5], -70.4% (active); in assay [6], -58.1% (active). Besides, the growth was -71.3% (active) in assay [7]; -91.9% (active) in assay [8]; -88% (active) in assay [9]; -74.9% (active) in assay [10]; -65.8% (active) in assay [11]; -77.3% (active) in [12]. Also, the growth in assay [13] was -66.2% (active); in assay [14], -85.6% (active); in [15] it was -73.8% (active); in assay [16], -82.3% (active); in assay [17] it was -88.7% (active); in assay [18], -84.4% (active). Besides, the growth in assay [19] is -89.3% (active).
In the case of `CN1C[C@@H](c2ccc(Cl)cc2)[C@]2(NC(=S)N(c3ccc(F)c(Cl)c3)C2=O)[C@@]12C(=O)NC1C=CC(Cl)=C[C@H]12` (some centres not stated), the growth was 51.9% in [1]; 59.8% in assay [2]; 74.6% in assay [3]; 79.8% in assay [4]; 32.8% in assay [5]; -7.71% (active) in assay [6]. Further, the growth was 43.2% in assay [7]; 53% in assay [8]; -68% (active) in assay [9]; 67.3% in assay [10]; 10.3% in [11]; 91.2% in [12]. In addition, the growth was 31.6% in assay [13]; 21.3% in assay [14]; 54% in assay [15]; 46.8% in assay [16]; 73.5% in assay [17]; 65% in assay [18]. Moreover, in assay [19], the growth was -31.2% (active).
As to `CC(C)n1nc(C#Cc2cccc(O)c2)c2c(N)ncnc21`, the growth in assay [1] was -28.4% (active); in [2] it was -41.8% (active); in assay [3], -30.3% (active); in [4], -52.5% (active); in assay [5], -5.33% (active); in assay [6], -70.5% (active). Moreover, the growth was -44.5% (active) in [7]; -60% (active) in assay [8]; -72% (active) in [9]; -6.9% (active) in assay [10]; -23% (active) in assay [11]; -74.9% (active) in [12]. The growth is -67.7% (active) in assay [13]; -87.2% (active) in assay [14]; -49.4% (active) in [15]; -71.9% (active) in assay [16]; -75.4% (active) in assay [17]; -41.4% (active) in assay [18]. The growth in [19] was -63.8% (active).
As to `O=C1NCC(=O)N(Cc2ccco2)[C@H]1Cc1ccccc1`, the growth in assay [1] is 100%; in assay [2] it was 89%; in assay [3], 112%; in [4], 81.6%; in assay [5], 103%; in assay [6] it was 88.7%. For the same molecule, the growth is 88.2% in assay [7]; 102% in [8]; 95.1% in assay [9]; 110% in assay [10]; 107% in assay [11]; 110% in assay [12]. For the same molecule, the growth in assay [13] is 89.1%; in [14], 117%; in assay [15] it was 102%; in assay [16], 96.5%; in assay [17] it was 97.9%; in assay [18] it was 86.9%. In addition, the growth in assay [19] is 98.2%.
